# Reference: PMC7862700, “An all-to-all approach to the identification of sequence-specific readers for epigenetic DNA modifications on cytosine”
# Legend:
# Assay in all cases: DAPPL (digital affinity profiling via proximity ligation, sequencing); 10 mM Tris-HCl pH 7.5, 50 mM NaCl, 1 mM DTT, 4% glycerol, room temperature, 30 min; GST-TFs on glutathione beads, 16-mer random dsDNA library, 0.1% formaldehyde crosslink after washing; high values mean tight binding
# FLI1 = biological target: T1, FLI1 (Homo sapiens, UniProt Q01543 1-452); settings: protein: recombinant; tags: N-terminal GST; dsDNA, one strand shown
# T1 sequence: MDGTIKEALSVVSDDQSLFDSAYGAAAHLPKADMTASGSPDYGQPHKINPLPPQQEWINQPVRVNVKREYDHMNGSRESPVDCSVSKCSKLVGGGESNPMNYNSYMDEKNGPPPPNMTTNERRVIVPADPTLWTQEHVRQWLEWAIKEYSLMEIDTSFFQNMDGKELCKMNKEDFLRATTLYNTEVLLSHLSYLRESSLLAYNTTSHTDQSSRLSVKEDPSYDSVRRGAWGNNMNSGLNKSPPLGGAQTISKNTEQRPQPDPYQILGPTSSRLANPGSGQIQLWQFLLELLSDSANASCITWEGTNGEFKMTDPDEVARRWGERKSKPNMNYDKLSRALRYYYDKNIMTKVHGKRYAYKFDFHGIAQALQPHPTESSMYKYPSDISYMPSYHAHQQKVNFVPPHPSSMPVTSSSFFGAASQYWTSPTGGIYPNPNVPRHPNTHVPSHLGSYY
# Method in brief: (§1)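 Human transcription factors fused to GST were expressed in yeast, captured on glutathione beads, given DNA barcodes and pooled with a GST-only negative control. Pools were incubated with 200 nmole of a 16-mer random double-stranded DNA library in Tris/NaCl/DTT/glycerol buffer at room temperature for 30 min. They were then washed, crosslinked with 0.1% formaldehyde, proximity-ligated (BsaI/T4 ligase, 1 h, 37 °C), PCR-amplified and sequenced on an Illumina NextSeq500. Binding signal is each 6-mer's read frequency for a factor divided by its frequency for the GST control.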
# ELK1 = biological target: T2, ELK1 (Homo sapiens, UniProt P19419 1-428); settings: protein: recombinant; tags: N-terminal GST; dsDNA, one strand shown
# T2 sequence: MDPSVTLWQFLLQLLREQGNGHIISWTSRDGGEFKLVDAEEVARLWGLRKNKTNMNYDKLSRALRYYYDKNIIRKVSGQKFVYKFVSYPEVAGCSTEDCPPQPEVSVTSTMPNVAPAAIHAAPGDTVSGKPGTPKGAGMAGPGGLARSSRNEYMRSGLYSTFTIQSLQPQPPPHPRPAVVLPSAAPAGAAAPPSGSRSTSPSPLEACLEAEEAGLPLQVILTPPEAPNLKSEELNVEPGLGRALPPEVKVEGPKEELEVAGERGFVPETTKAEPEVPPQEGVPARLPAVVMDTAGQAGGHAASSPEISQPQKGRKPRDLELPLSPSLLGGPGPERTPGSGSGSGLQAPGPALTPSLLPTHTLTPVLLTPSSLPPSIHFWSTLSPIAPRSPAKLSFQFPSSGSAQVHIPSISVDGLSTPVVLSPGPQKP
# Method in brief: as §1
# GABPA = biological target: T3, GABPA (Homo sapiens, UniProt Q06546 1-454); settings: protein: recombinant; tags: N-terminal GST; dsDNA, one strand shown
# T3 sequence: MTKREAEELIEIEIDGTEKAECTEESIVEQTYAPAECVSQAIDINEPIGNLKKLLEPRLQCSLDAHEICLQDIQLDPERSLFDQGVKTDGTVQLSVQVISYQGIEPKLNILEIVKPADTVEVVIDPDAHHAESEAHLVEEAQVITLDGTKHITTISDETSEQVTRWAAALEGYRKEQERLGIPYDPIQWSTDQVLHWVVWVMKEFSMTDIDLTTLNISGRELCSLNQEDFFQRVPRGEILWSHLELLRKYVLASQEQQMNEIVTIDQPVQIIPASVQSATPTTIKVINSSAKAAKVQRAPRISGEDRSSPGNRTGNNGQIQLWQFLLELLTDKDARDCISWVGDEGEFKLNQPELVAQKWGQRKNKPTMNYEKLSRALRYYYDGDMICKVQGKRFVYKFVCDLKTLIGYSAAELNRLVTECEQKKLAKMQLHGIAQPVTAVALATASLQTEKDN
# Method in brief: as §1
# ERG = biological target: T4, ERG (Homo sapiens, UniProt P11308 1-479); settings: protein: recombinant; tags: N-terminal GST; dsDNA, one strand shown
# T4 sequence: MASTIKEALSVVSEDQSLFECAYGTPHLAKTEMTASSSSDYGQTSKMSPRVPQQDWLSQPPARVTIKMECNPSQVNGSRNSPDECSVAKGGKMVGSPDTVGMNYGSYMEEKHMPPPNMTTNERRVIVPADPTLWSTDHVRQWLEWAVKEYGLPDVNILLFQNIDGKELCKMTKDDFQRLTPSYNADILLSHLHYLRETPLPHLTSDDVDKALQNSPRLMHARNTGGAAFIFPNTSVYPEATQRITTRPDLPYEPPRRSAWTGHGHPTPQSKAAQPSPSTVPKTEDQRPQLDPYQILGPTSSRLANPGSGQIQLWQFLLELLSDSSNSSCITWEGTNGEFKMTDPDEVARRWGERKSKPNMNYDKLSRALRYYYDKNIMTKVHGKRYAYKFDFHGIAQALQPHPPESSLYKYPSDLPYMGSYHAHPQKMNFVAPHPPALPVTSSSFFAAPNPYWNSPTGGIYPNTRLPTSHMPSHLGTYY
# Method in brief: as §1
# ELF1 = ELF1 (Homo sapiens, UniProt P32519 1-619); settings: protein: recombinant; tags: N-terminal GST; dsDNA, one strand shown
# Method in brief: as §1
# EHF = biological target: T5, EHF (Homo sapiens, UniProt Q9NZC4 1-300); settings: protein: recombinant; tags: N-terminal GST; dsDNA, one strand shown
# T5 sequence: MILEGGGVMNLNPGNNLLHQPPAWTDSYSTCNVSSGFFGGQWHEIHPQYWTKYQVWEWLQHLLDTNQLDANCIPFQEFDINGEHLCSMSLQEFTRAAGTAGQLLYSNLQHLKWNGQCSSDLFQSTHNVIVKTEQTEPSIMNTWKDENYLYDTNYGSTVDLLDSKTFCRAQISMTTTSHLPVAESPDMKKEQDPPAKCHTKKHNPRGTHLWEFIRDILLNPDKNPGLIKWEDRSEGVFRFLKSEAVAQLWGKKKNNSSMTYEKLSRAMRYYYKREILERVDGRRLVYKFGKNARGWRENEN
# Method in brief: as §1
# SPI1 = SPI1 (Homo sapiens, UniProt P17947 1-270); settings: protein: recombinant; tags: N-terminal GST; dsDNA, one strand shown
# Method in brief: as §1
# SPIB = SPIB (Homo sapiens, UniProt Q01892 1-262); settings: protein: recombinant; tags: N-terminal GST; dsDNA, one strand shown
# Method in brief: as §1
# ELK3 = biological target: T6, ELK3 (Homo sapiens, UniProt P41970 1-407); settings: protein: recombinant; tags: N-terminal GST; dsDNA, one strand shown
# T6 sequence: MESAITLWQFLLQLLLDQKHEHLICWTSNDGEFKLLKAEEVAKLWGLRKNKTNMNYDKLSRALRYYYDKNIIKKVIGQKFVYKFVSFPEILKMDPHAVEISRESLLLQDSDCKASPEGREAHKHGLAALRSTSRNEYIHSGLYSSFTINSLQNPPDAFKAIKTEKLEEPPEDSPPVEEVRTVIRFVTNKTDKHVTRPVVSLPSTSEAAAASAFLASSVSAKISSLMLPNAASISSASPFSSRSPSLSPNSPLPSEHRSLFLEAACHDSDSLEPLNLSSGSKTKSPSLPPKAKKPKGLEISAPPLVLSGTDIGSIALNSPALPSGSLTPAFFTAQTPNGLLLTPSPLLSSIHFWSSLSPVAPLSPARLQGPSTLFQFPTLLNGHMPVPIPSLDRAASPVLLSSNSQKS
# Method in brief: as §1
# FEV = biological target: T7, FEV (Homo sapiens, UniProt Q99581 1-238); settings: protein: recombinant; tags: N-terminal GST; dsDNA, one strand shown
# T7 sequence: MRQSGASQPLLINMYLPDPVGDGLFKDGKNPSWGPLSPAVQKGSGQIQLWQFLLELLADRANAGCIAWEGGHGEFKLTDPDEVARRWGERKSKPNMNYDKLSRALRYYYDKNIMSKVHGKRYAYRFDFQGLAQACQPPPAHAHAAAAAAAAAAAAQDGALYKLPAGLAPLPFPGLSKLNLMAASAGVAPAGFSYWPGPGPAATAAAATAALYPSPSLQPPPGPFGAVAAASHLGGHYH
# Method in brief: as §1
# ETV5 = ETV5 (Homo sapiens, UniProt P41161 1-510); settings: protein: recombinant; tags: N-terminal GST; dsDNA, one strand shown
# Method in brief: as §1
# HSF1 = HSF1 (Homo sapiens, UniProt Q00613 1-529); settings: protein: recombinant; tags: N-terminal GST; chain copies: 3; dsDNA, one strand shown
# Method in brief: as §1
# SPIC = biological target: T8, SPIC (Homo sapiens, UniProt Q8N5J4 1-248); settings: protein: recombinant; tags: N-terminal GST; dsDNA, one strand shown
# T8 sequence: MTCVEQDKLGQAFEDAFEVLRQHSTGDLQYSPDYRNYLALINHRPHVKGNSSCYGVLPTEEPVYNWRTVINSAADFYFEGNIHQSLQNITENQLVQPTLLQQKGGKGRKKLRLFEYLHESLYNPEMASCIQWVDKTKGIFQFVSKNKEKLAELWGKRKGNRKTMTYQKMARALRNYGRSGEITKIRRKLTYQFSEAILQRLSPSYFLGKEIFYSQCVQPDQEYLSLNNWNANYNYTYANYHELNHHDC
# Method in brief: as §1
# ELF4 = ELF4 (Homo sapiens, UniProt Q99607 1-663); settings: protein: recombinant; tags: N-terminal GST; dsDNA, one strand shown
# Method in brief: as §1
# ELK4 = biological target: T9, ELK4 (Homo sapiens, UniProt P28324-2 1-405); settings: protein: recombinant; tags: N-terminal GST; dsDNA, one strand shown
# T9 sequence: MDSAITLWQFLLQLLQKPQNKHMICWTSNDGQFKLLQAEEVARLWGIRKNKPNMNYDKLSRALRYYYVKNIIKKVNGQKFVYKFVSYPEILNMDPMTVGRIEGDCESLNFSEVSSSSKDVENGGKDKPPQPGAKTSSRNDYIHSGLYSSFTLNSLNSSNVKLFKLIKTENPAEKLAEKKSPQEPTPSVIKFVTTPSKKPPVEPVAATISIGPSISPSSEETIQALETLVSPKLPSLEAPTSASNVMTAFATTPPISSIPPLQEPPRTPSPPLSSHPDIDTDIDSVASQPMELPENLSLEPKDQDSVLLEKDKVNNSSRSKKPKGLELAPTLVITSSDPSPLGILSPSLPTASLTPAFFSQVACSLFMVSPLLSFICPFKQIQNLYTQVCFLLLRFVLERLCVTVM
# Method in brief: as §1
# ETV2 = biological target: T10, ETV2 (Homo sapiens, UniProt O00321 1-342); settings: protein: recombinant; tags: N-terminal GST; dsDNA, one strand shown
# T10 sequence: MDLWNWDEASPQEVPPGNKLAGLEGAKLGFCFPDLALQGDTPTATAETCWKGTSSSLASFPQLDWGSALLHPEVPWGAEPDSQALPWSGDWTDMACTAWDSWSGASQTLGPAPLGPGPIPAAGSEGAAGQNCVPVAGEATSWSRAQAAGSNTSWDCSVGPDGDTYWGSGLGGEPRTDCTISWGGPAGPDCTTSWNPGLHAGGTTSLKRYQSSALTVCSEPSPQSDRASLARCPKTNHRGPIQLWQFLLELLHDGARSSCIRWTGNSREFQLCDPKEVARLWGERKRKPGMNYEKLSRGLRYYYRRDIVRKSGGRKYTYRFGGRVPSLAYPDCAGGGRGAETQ
# Method in brief: as §1
# ELF3 = biological target: T11, ELF3 (Homo sapiens, UniProt P78545 1-371); settings: protein: recombinant; tags: N-terminal GST; dsDNA, one strand shown
# T11 sequence: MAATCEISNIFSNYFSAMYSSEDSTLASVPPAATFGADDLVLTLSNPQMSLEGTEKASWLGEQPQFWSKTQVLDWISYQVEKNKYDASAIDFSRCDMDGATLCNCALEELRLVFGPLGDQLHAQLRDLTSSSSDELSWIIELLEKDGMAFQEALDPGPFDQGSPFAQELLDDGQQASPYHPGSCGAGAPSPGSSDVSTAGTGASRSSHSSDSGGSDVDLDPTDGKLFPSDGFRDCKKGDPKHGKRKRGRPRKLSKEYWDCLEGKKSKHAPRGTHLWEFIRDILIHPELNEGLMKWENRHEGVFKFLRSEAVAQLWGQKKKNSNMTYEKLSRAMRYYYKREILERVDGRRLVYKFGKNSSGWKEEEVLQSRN
# Method in brief: as §1
# CRX = CRX (Homo sapiens, UniProt O43186 1-299); settings: protein: recombinant; tags: N-terminal GST; dsDNA, one strand shown
# Method in brief: as §1
# ETV1 = ETV1 (Homo sapiens, UniProt P50549 1-477); settings: protein: recombinant; tags: N-terminal GST; dsDNA, one strand shown
# Method in brief: as §1
# ELF1, sequence (P32519 whole entry): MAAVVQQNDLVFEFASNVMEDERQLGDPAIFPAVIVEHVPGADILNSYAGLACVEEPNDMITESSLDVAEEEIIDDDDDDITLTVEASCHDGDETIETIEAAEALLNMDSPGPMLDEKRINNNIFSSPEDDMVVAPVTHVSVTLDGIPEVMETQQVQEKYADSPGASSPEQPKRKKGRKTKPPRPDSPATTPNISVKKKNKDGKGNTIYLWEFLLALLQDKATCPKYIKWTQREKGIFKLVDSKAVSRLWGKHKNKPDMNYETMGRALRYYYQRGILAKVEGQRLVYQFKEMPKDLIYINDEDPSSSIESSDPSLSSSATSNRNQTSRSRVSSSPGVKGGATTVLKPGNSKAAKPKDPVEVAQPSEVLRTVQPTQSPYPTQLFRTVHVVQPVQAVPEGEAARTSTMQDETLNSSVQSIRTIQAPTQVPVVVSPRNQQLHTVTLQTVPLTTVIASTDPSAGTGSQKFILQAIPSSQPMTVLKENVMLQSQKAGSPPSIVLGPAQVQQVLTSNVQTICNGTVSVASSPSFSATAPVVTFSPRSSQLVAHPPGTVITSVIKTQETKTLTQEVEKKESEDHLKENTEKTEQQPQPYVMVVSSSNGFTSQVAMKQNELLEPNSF
# CRX, sequence (O43186 whole entry): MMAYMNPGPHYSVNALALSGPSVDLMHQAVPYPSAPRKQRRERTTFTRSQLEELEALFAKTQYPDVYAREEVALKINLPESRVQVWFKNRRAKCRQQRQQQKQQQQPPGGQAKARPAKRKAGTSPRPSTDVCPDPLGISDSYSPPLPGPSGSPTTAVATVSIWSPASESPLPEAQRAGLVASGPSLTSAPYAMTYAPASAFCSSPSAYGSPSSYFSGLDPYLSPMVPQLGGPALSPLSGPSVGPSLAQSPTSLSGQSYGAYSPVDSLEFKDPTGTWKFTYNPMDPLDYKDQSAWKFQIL
# HSF1, sequence (Q00613 whole entry): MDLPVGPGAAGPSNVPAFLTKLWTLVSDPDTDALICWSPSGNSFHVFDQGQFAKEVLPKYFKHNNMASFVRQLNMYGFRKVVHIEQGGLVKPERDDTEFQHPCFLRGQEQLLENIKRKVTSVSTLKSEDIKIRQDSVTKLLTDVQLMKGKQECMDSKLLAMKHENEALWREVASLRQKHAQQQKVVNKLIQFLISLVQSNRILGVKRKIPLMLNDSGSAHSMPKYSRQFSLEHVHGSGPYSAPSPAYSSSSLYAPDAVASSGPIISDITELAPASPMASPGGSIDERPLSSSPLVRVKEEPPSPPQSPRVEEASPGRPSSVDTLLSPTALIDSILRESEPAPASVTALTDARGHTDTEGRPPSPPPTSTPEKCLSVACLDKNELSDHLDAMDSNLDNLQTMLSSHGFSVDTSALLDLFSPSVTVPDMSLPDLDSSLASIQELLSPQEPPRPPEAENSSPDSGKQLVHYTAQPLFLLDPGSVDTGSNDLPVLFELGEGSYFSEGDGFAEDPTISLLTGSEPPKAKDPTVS
# ETV5, sequence (P41161 whole entry): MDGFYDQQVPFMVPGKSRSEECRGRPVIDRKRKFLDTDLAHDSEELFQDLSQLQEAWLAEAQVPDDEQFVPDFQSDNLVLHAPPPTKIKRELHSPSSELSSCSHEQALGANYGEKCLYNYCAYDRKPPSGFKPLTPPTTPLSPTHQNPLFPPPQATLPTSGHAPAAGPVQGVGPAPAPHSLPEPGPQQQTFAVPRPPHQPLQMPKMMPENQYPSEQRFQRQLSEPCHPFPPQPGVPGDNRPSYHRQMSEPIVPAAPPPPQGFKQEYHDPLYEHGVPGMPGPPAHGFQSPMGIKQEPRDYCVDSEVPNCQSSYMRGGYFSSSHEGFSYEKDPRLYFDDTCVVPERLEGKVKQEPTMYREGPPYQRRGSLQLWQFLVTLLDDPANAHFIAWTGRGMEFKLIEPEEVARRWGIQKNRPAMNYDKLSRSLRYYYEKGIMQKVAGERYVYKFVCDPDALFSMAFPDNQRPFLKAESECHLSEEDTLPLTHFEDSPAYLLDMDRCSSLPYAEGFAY
# ELF4, sequence (Q99607 whole entry): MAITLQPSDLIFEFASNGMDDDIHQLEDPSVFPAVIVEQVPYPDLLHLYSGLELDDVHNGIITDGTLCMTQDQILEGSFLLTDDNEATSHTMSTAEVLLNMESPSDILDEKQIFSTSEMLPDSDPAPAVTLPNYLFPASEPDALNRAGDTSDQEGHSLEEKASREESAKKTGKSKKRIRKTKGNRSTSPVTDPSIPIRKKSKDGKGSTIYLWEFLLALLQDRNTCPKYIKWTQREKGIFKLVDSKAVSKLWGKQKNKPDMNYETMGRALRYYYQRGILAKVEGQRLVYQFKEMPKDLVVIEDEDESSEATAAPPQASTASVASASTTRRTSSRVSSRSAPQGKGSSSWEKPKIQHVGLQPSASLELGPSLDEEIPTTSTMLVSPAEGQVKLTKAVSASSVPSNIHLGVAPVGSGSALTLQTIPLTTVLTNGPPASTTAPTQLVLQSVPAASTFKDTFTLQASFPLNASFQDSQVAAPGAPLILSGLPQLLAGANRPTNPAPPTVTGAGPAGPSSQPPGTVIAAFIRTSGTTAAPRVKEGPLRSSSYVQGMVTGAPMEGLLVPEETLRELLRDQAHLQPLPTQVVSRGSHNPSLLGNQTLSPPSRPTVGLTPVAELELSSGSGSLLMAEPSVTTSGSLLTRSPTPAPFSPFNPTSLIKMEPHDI
# ETV1, sequence (P50549 whole entry): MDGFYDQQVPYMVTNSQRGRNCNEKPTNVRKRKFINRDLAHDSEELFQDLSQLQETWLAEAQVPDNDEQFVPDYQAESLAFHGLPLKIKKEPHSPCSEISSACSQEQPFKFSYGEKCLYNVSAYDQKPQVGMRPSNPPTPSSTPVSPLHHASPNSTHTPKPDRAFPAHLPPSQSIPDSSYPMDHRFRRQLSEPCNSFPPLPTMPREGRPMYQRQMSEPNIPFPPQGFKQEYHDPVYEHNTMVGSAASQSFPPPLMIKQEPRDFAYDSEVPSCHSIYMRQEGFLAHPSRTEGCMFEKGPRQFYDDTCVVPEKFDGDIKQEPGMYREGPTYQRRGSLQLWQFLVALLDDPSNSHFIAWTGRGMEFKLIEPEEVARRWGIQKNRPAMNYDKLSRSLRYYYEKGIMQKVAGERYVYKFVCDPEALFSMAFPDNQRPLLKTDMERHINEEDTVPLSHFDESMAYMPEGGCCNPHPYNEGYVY
# SPIB, sequence (Q01892 whole entry): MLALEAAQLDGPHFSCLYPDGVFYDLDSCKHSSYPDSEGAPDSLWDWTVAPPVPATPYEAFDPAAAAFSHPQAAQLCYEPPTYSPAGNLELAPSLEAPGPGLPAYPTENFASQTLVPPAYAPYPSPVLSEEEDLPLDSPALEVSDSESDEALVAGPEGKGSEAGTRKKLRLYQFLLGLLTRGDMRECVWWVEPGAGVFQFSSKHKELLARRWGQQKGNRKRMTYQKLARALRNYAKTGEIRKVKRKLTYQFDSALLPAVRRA
sequence,measurement,setting,value
CTGAAC,binding signal,FLI1,"1.35 fold enrichment (6-mer frequency, TF over GST control)"
same,binding signal,ELK1,"1.41 fold enrichment (6-mer frequency, TF over GST control)"
same,binding signal,GABPA,"1.37 fold enrichment (6-mer frequency, TF over GST control)"
same,binding signal,ERG,"1.4 fold enrichment (6-mer frequency, TF over GST control)"
same,binding signal,ELF1,"1.37 fold enrichment (6-mer frequency, TF over GST control)"
same,binding signal,EHF,"1.35 fold enrichment (6-mer frequency, TF over GST control)"
same,binding signal,SPI1,"1.36 fold enrichment (6-mer frequency, TF over GST control)"
same,binding signal,SPIB,"1.42 fold enrichment (6-mer frequency, TF over GST control)"
same,binding signal,ELK3,"1.2 fold enrichment (6-mer frequency, TF over GST control)"
same,binding signal,FEV,"1.35 fold enrichment (6-mer frequency, TF over GST control)"
same,binding signal,ETV5,"1.41 fold enrichment (6-mer frequency, TF over GST control)"
same,binding signal,HSF1,"1.33 fold enrichment (6-mer frequency, TF over GST control)"
same,binding signal,SPIC,"1.31 fold enrichment (6-mer frequency, TF over GST control)"
same,binding signal,ELF4,"1.3 fold enrichment (6-mer frequency, TF over GST control)"
same,binding signal,ELK4,"1.44 fold enrichment (6-mer frequency, TF over GST control)"
same,binding signal,ETV2,"1.35 fold enrichment (6-mer frequency, TF over GST control)"
same,binding signal,ELF3,"1.44 fold enrichment (6-mer frequency, TF over GST control)"
same,binding signal,CRX,"1.23 fold enrichment (6-mer frequency, TF over GST control)"
same,binding signal,ETV1,"1.43 fold enrichment (6-mer frequency, TF over GST control)"
